About 4,200 (1.4%) of roughly 290,000 compounds were called active. This is one part of a sample in which actives are shown more often than they occur. Unmarked numbers belong to inactive results.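 Rule for the calls: active = binding response more than 3 SD above or below the average of its plate-row segment, actives on both sides; inconclusive = wells at one plate position flagged as instrument error; inactive = the rest.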
target: Mitogen-activated protein kinase kinase kinase 3 (Homo sapiens) (UniProt Q99759); test: compounds raising or lowering MEK5 association with MEKK3 PB1 – biochemical, wildtype MEKK3, multiplex bead flow cytometry, Alexa488-MEK5, primary screen (AID 1529); settings: bead-based flow cytometry, Alexa488-MEK5 binding to MEKK3; at 10 µM; actives lie on both sides; 0 = blocked by unlabeled MEK5, 100 = vehicle;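 note: Alexa488 bead fluorescence after subtracting the streptavidin-only scavenger bead signal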
Sequence (Q99759 whole entry, looked up): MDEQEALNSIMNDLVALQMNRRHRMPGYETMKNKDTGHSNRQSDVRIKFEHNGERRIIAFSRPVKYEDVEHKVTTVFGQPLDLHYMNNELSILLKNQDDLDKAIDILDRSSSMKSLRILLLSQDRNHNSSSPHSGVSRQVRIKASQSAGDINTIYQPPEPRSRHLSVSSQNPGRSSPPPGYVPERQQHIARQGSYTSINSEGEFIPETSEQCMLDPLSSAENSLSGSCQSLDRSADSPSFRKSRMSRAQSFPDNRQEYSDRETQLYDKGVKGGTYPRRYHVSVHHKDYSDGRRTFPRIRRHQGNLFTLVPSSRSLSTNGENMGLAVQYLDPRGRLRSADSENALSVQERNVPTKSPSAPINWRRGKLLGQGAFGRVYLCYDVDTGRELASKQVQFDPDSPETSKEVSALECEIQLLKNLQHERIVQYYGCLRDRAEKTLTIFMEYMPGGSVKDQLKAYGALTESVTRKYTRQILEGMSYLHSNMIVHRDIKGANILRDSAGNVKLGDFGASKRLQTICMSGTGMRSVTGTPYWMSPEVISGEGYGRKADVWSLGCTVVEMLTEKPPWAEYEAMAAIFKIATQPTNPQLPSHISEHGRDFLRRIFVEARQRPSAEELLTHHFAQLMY

Row | Structure (SMILES) | binding response (% of control)
1 | C=CCSc1nnc2c(n1)-c1cccc3cccc-2c13 | 104%
2 | CCOC(=O)c1ccc(NC(=S)Nc2cc(C)cc(C)n2)cc1 | 77%
3 | COC(=O)Cn1cnc2scc(-c3ccc(C)c(C)c3)c2c1=O | 105%
4 | O=C(CCN1CCN(C/C=C/c2ccccc2)CC1)Nc1ccccc1Cl | 104%
5 | COc1ccc(NC(=O)NNC(=O)COc2cc(C)c(Cl)c(C)c2)c(OC)c1 | 105%
6 | Cc1ccc(-c2nnc(CN3CCN(C)CC3)o2)cc1 | 112%
7 | Cc1cs/c(=N\N=C\c2ccc(O)cc2)n1Cc1ccco1 | 100%
8 | COC(=O)c1ccc(C(=O)OC)c(NC(=S)N2CCN(c3ccc(F)cc3)CC2)c1 | 97%
9 | COCCCNC(=S)N(CCN(C)C)Cc1cc2cc3c(cc2[nH]c1=O)OCCO3 | 101%
10 | CC(=O)Nc1ccc(C(=O)Nc2nc(-c3cc(C)n(Cc4ccccc4)c3C)cs2)cc1 | 131% (active)
11 | CCOC(=O)C1CCN(C(=O)c2ccccc2N(C)S(=O)(=O)c2ccccc2)CC1 | 105%
12 | O=C(NCCCN1CCCCC1)C1CCCN(c2ncnc3c2nc2n3CCCCC2)C1 (configuration not stated) | 94%
13 | O=C1C=CC(=O)N1c1ccc(N2CCCCC2)cc1 | 49% [inhibitor] (active)
14 | CCOc1ccc(C(=O)Nc2ccc(CN3CCOCC3)cc2)cc1Cl | 103%
15 | CC(=O)Nc1cccc(Oc2cc(C#N)c(C#N)cc2N2CCOCC2)c1 | 97%
16 | c1ccc(-c2cc(N3CCCCC3)c3ccccc3n2)cc1 | 100%
17 | CC1(C)C2CC[C@]3(C)C(CC=C4[C@@H]5C[C@@](C)(CO)CC[C@]5(C(=O)O)CC[C@]43C)[C@@]2(C)CC[C@@H]1O (some centres not stated) | 105%
18 | CC(C)c1cc(C(N)=O)c(NC(=O)c2cccc(COc3ccc(Br)cc3)c2)s1 | 104%
19 | COc1ccc(C(=O)CCc2ccccc2O)c(OC)c1 | 97%
20 | Cn1c(SCc2nc3ccccc3s2)nnc1-c1ccc2c(c1)OCO2 | 19% [inhibitor] (active)
21 | C=CCN(CC=C)S(=O)(=O)c1ccc(C(=O)Nc2sc3c(c2C(N)=O)CCCCC3)cc1 | 66% [inhibitor] (active)
22 | CCOC(=O)CNC(=O)CSc1nc2cccnc2n1CC | 127% (active)
23 | COc1ccc(S(=O)(=O)N2CCN(C(=O)N(C)C)C2C)cc1 (configuration not stated) | 102%
24 | C=CCN1CN(S(=O)(=O)c2ccc(OC)cc2)c2nc3ccccc3nc21 | 100%
25 | CC(C)(C)OC(=O)NNc1c2ccccc2nc2ccccc12 | 91%

Row | Structure (SMILES) | binding response (% of control)
26 | O=C(Cc1c(F)cccc1Cl)N1CCN(C(=O)c2ccco2)CC1 | 103%
27 | COc1ccc(NC(=O)COc2ccc(C(=O)c3ccc(F)cc3)cc2)cc1S(N)(=O)=O | 100%
28 | COc1ccc(S(=O)(=O)N2CN(CCc3ccc(OC)c(OC)c3)c3nc4ccccc4nc32)cc1 | 64% [inhibitor] (active)
29 | Cc1cccnc1NC(=O)Cn1c(=O)oc2ccccc21 | 103%
30 | COc1ccc(C(=O)NC(=S)NNC(=O)c2c(-c3ccccc3)noc2C)cc1 | 134% (active)
31 | COc1ccc(-c2noc(COc3ccc(Cl)c(C)c3)n2)cc1 | 102%
32 | COC(=O)c1cc(NC(=O)c2cc(C(C)(C)C)nn2Cc2cccc(C)c2)ccc1N1CCOCC1 | 134% (active)
33 | C/C(=N\Nc1ncc(Cl)cc1Cl)c1cccs1 | 103%
34 | COc1cc2c(cc1OC)C(C(=O)Nc1cc(C)c(OC)c(C)c1)CC(=O)N2 (configuration not stated) | 109%
35 | Cc1nn(-c2ccccc2)c(C)c1NC(=O)COc1ccc(Cl)cc1Cl | 104%
36 | CS(=O)(=O)N1CCN(CC(=O)NC2CCCC2)CC1 | 99%
37 | Cc1csc(NC(=O)CSc2nnc(-c3cccnc3)o2)n1 | 99%
38 | Cc1ccc(CC2C(=O)N(c3ccc(F)cc3)C(=O)C2C)cc1 (configuration not stated) | 99%
39 | COc1ccc(N2CCN(C(=O)c3cccs3)CC2)cc1 | 97%
40 | CCc1ccc(NC(=O)Cn2nnc(C(=O)NCc3ccc4c(c3)OCO4)c2N)cc1 | 100%
41 | CCOC(=O)c1cc2c(ccn2C)n1CC(=O)N1CCC(C)CC1 | 111%
42 | Cc1ccccc1C(=O)NNC(=O)CN1C(=O)c2ccccc2C1=O | 135% (active)
43 | COc1cc2c(C(=O)N(C)c3cc(Cl)ccc3OC)cn(C)c(=O)c2cc1OC | 102%
44 | COc1ccc(S(=O)(=O)N(C)CC(=O)N2CCCC2)cc1 | 101%
45 | CCOc1cccc(OCCCOc2cccc3cccnc23)c1 | 143% (active)
46 | COC(=O)c1ccccc1NC(=O)C1(S(=O)(=O)c2ccc(Cl)cc2)CC1 | 102%
47 | Cc1noc(C)c1C(=O)OCC(=O)/C=C1\N(C)c2ccccc2C1(C)C | 100%
48 | O=C(NCc1ccccc1)c1onc(CSc2ccncc2)c1C(=O)NCc1ccccc1 | 106%
49 | CCOC(=O)C1CN(S(=O)(=O)c2ccc(OC)cc2)c2cc(Cl)ccc2O1 (configuration not stated) | 105%
50 | Cc1nc(SCC(=O)NC2CCCC2)[nH]c(=O)c1C | 101%

Row | Structure (SMILES) | binding response (% of control)
51 | CCN1/C(=C\c2ccc3ccccc3[n+]2CC)Sc2cc(C)ccc21 | 70% [inhibitor] (active)
52 | O=C(NC1CCCC1)C(c1ccco1)N(C(=O)c1csnn1)c1ccccc1 (configuration not stated) | 100%
53 | O=C(CN(c1cc(C(F)(F)F)ccc1Cl)S(=O)(=O)c1ccccc1)NCc1cccnc1 | 101%
54 | COc1cc(NC(=O)C2CCN(c3cnccn3)CC2)cc(OC)c1 | 102%
55 | Cc1ccc2oc(C(=O)N3CCN(C)C[C@@H]3C(C)C)c(C)c2c1 | 102%
56 | COc1ccc(S(=O)(=O)N2CCOC2CNC(=O)C(=O)NCc2ccc(F)cc2)cc1 (configuration not stated) | 98%
57 | Cc1cc(C)nc(NS(=O)(=O)c2ccc(N3C(=O)C4CCCCC4C3=O)cc2)n1 (configuration not stated) | 101%
58 | Nc1ccccc1Sc1ccc(C(F)(F)F)cc1[N+](=O)[O-] | 107%
59 | CC1CN(C(=S)Nc2cccc(F)c2)CC(C)O1 (configuration not stated) | 105%
60 | CCOC(=O)CC1(NC(=O)c2cc(COc3cncc(Cl)c3)on2)CCCCC1 | 103%
61 | O=C(CCS(=O)(=O)c1ccc(Br)cc1)NCCc1ccc(Cl)cc1 | 105%
62 | COc1ccc(C(=O)NCC(=O)N/N=C/c2ccc([N+](=O)[O-])s2)cc1OC | 102%
63 | Cc1nn(-c2ccccc2)c(NC(=O)c2cccs2)c(-c2ccc(Cl)cc2)c1=O | 162% (active)
64 | COC(=O)c1cc(NC(=O)c2cccnc2)ccc1N1CCOCC1 | 102%
65 | CCOCCCN(C)C1CCN(C(=O)c2oc3ccccc3c2NC(=O)Cc2cccc([N+](=O)[O-])c2)CC1 | 99%
66 | COc1cc(C(C)=O)ccc1OC(=O)CN1C(=O)c2ccccc2C1=O | 102%
67 | Cc1ncc(CC(=O)n2cc(C(=O)c3cc(Cl)ccc3O)cn2)s1 | 109%
68 | Cc1ccc(Nc2nc(CSc3nnc(-c4ccncc4)n3-c3ccccc3C)cs2)cc1 | 138% (active)
69 | C#CC(C)(C)NC(=O)c1cnc(-c2ccccc2)nc1-c1ccccc1 | 105%
70 | CCOC(=O)C[C@H]1c2ccc(C(F)(F)F)cc2S(=O)(=O)N1c1ccccc1 | 95%
71 | FC(F)Oc1ccc(NC(=S)NCc2ccco2)cc1Cl | 99%
72 | Cc1cccc(NC(=O)c2cc([N+](=O)[O-])ccc2N2CCN(C)CC2)c1 | 105%
73 | Brc1ccccc1C1N=C(c2ccccc2)NO1 (configuration not stated) | 103%
74 | C/C(=N\NC(=O)c1ccccc1F)c1ccccn1 | 106%
75 | COc1cc(OC)cc(C(=O)OCC(=O)Nc2sccc2C(N)=O)c1 | 97%

Row | Structure (SMILES) | binding response (% of control)
76 | C/C(=N\NC(=O)CNc1cccc2ccccc12)c1ccc(Br)s1 | 103%
77 | COc1ccc(-c2[nH]ncc2CN(C)Cc2cccnc2)c(F)c1 | 108%
78 | Cc1ccc(C(=O)N2CCC(n3nccc3NC(=O)Nc3cccc(F)c3)CC2)cn1 | 96%
79 | CC(CN1CCOCC1)OC(=O)c1ccc(C(C)(C)C)cc1 (configuration not stated) | 106%
80 | O=C(Cc1cccc2ccccc12)Nc1ccc2oc(-c3ccccc3)nc2c1 | 129% (active)
81 | COc1ccc(Cl)cc1NC(=O)CCS(=O)(=O)c1ccc(Br)cc1 | 80% [inhibitor] (active)
82 | COc1ccc(NC(=O)CCCC2CCCCC2)c(OC)c1 | 97%
83 | COc1ccc(OCC(=O)NNC(=O)c2cccc(C)c2)cc1 | 103%
84 | O=c1c2ccccc2nnn1CSc1nnnn1-c1ccccc1 | 101%
85 | O=C(Nc1ccc(O)cc1)c1ccc(NC(=O)c2ccco2)cc1 | 101%
86 | CCCc1nnc(SCC(=O)N2C(C)CCCC2C)n1CC (configuration not stated) | 145% (active)
87 | Cc1ccc(NC(=O)CSc2nn3c(=O)c(C)nnc3s2)cc1Cl | 88%
88 | O=c1c2ccccc2c(-c2ccc(Br)cc2)nn1Cc1ccccc1 | 109%
89 | CC(C)CC(=O)NC(=S)Nc1ccc(F)cc1F | 117%
90 | COc1cccc(NC(=O)CN(C)C(=O)Cc2ccc(Cl)cc2Cl)c1 | 106%
91 | O=C(Oc1ccc(Br)cc1)c1cccnc1 | 101%
92 | Cc1ccc(SCC(=O)Nc2ccc3c(c2)OCCO3)cc1 | 127%
93 | Cc1c(C(C)(C)O)[nH]c2ccc(C#N)cc12 | 103%
94 | Cn1c(=O)c2c(nc(NCCc3ccccc3)n2Cc2ccccc2)n(C)c1=O | 96%
95 | O=C(Nc1ccn(Cc2ccccc2)n1)c1n[nH]c([N+](=O)[O-])c1Cl | 99%
96 | Cc1nc2ccc(S(=O)(=O)NCC(=O)O)cc2s1 | 106%
97 | C#CCOc1ccccc1/C=C1/C(=O)ON=C1C | 110%

From PubChem BioAssay AID1529 (NMMLSC, 2009)
